FMDV inh – High Throughput Screening for Foot and Mouth Disease Virus Antivirals; AID 1159524, 2015; FMDV antiviral cell-based qHTS; Potency, µM (doses to about 57.9 µM), usual class: inhibitors; 410,000 compounds, 1.2% hits; calls by dose curve; tested in HEK293T cells; further: read-out not given here; nearly all actives have a fitted effect of over 45% in size
Marburg entry inh – qHTS for inhibitors of binding or entry into cells for Marburg Virus | Marburg virus pseudotyped entry inhibition, cell reporter | Potency, µM (doses to about 37.8 µM), most hits filed as inhibitors | 300,000 compounds, 1.8% hits | AID 540276, 2011; calls by dose curve; tested in HEK293 cells
Lassa entry inh – qHTS for Inhibitors of binding or entry into cells for Lassa Virus | Lassa virus pseudotype entry inhibition, cell reporter | Potency, µM (highest dose often 37.9 µM), hits mostly inhibitors | 300,000 compounds, 1.2% hits | AID 540256, 2011; calls by dose curve; tested in HEK293 cells; further: nearly all actives have a fitted effect of over 50% in size
HCMV inh – qHTS Assay for inhibitors of the human cytomegalovirus (HCMV). HFF cells, HCMV-luciferase reporter, 72 h; active compounds read low. activity change, negative = inhibition, % at 57.5 µM. 410,000 compounds, 4.5% hits; in the data active means activity change below about -60%; inconclusive means no clear call, values can overlap the other calls; inactive means above about -39%
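Two compound doses tested in HFFs infected with HCMV-luciferase, MOI 1 PFU/cell, 72 h at 37C. Lysate luminescence read with OneGlo; data normalized against buffer-only and 10uM Salinomycin inhibitor controls.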
Of the large screens only hits and unclear results are named; the others gave an inactive call. Sampled rows, rich in hits. Any-hit rate of the full collection: about 6.2%.

CCOC(=O)c1ccccc1NC(=O)c1cc2ccc3cccnc3c2[nH]1	Lassa entry inh inconclusive, HCMV inh inconclusive (no result: Marburg entry inh)
Cc1ccc2oc(-c3cccc(N)c3)nc2c1	Marburg entry inh 13µM, Lassa entry inh inconclusive
CCCNC(=O)COC(=O)c1ccc(OCC(=O)Nc2ccccc2OC)c(OC)c1	none
CC(C)(C)C(=O)NNC(=O)c1cc(C(C)(C)C)nn1Cc1ccccc1	Marburg entry inh 10µM, Lassa entry inh inconclusive
CCSc1ccc2nnc(-c3cccc(F)c3)n2n1	HCMV inh -64
CCOc1ccc(NC(=O)CSc2oc(-c3ccccc3)nc2S(=O)(=O)c2ccc(Cl)cc2)cc1	Lassa entry inh inconclusive
Cc1c(Br)cc(C(=O)N2CCN(CCO)CC2)c(C)c1C	HCMV inh -101.4
Cc1nn(Cc2ccc(Cl)cc2)c(C)c1NC(=O)c1cc(-c2ccc3c(c2)OCO3)on1	FMDV inh inconclusive, Marburg entry inh inconclusive, HCMV inh -94
Oc1ccc2c3c1OC1c4[nH]c5ccccc5c4C[C@@]4(O)C(C2)N(CC2CC2)CC[C@]314 (stereo not given in full)	none (no result: Marburg entry inh, Lassa entry inh)
O=S1(=O)N[C@@H](Cc2ccccc2)COc2cccc(NCCO)c21	none (no result: FMDV inh, Marburg entry inh, Lassa entry inh)
COc1ccc(S(=O)(=O)Nc2ccc3c(c2)OCO3)cc1OC	none
O=C(Nc1ccc(F)cc1)N[C@H]1CC[C@@]23CCCN2C(=O)CCC[C@H]3C1Cc1ccccc1 (stereo not given in full)	none (no result: FMDV inh, Marburg entry inh, Lassa entry inh)
CCCCCCn1c(=O)[nH]c2c(c1=O)CCC2	none
COc1cccc(-c2cnc(-c3ccncc3)nc2C2CCN(C(=O)Cc3csc(C)n3)CC2)c1	none (no result: Marburg entry inh, Lassa entry inh, HCMV inh)
CCCCS(=O)(=O)c1oc(-c2ccc(F)cc2)nc1S(=O)(=O)c1ccc(C)cc1	FMDV inh 28µM, Marburg entry inh 10µM, Lassa entry inh inconclusive, HCMV inh -100
Nc1ccc(N2CCCCC2)cc1N1CCCCC1	FMDV inh inconclusive, Marburg entry inh inconclusive, Lassa entry inh inconclusive, HCMV inh -69
CNS(=O)(=O)c1ccc2ccccc2c1	none
O=C1C=C(N2CCOCC2)c2cccc3cccc1c23	none (no result: Marburg entry inh, Lassa entry inh)
COCCCN=C1NN=C(c2cc(C)n(-c3ccccc3F)c2C)CS1	Marburg entry inh 2.1µM, Lassa entry inh 15µM, HCMV inh inconclusive
COC(=O)c1ccc(NC(=O)C2C3C=CC(C3)C2C(=O)O)cc1 (stereo not given)	HCMV inh -98 (no result: Marburg entry inh, Lassa entry inh)
C[C@@H]1CCCCO[C@H](CN(C)Cc2ccc(C(F)(F)F)cc2)[C@H](C)CN([C@@H](C)CO)C(=O)c2cc(NC(=O)Cc3ccccc3)ccc2O1	FMDV inh inconclusive, HCMV inh -81 (no result: Marburg entry inh, Lassa entry inh)
COc1ccc(OC)c(S(=O)(=O)n2ccnc2C)c1	Lassa entry inh inconclusive
COC(=O)[C@H](Cc1ccccc1)NC(=O)N1Cc2ccccc2C[C@H]1C(=O)OC	none (no result: Marburg entry inh, Lassa entry inh)
O=C1c2ccccc2NC(c2ccccc2)N1Cc1ccccc1 (stereo not given)	Lassa entry inh inconclusive
O=C(NCC1Cc2cc(F)cc(-c3cnccn3)c2O1)c1cccc(-c2ccccc2F)c1 (stereo not given)	none (no result: Marburg entry inh, Lassa entry inh, HCMV inh)
O=C(NNC(=S)Nc1cccc(C(F)(F)F)c1)c1ccc(Cl)cc1Cl	Marburg entry inh inconclusive, HCMV inh -66
Cc1ccc(C(=O)NCCc2c[nH]c3ccccc23)c(C)c1	Marburg entry inh inconclusive, Lassa entry inh 11µM
O=C(O)CN1C(=O)/C(=C\c2cccc(OCc3ccccc3F)c2)SC1=S	HCMV inh -75.6
COc1ccc(Nc2ncc3c(n2)CCN(Cc2ccccc2C)C3)c(OC)c1	FMDV inh inconclusive (no result: Marburg entry inh)
CCN(CC)C(=O)CN1C(=O)/C(=C/c2ccccc2)SC1=S	HCMV inh -63.1 (no result: Marburg entry inh, Lassa entry inh)
Cc1cccc(OCC(=O)NNC(=O)c2cccs2)c1	none
CC(=O)CC1(OC(C)=O)C(=O)N(C)c2ccccc21 (stereo not given)	Marburg entry inh inconclusive, HCMV inh -64
COc1ccccc1CN1CCC2(CC1)CCN(C(=O)c1cc(C(F)(F)F)cc(C(F)(F)F)c1)CC2	none (no result: Marburg entry inh, Lassa entry inh, HCMV inh)
COc1cccc([C@@H]2Oc3ccc(Br)cc3C(=O)[C@@H]2OC(=O)N[C@H](C)C2CCCCC2)c1	none (no result: FMDV inh, Lassa entry inh, HCMV inh)
COc1cc(=O)n2c(c1C(=O)NC(C)c1ccco1)CCN(C(=O)c1ccccc1SC)CC2 (stereo not given)	none (no result: Marburg entry inh, Lassa entry inh, HCMV inh)
CC(C)Cc1nc2cc(NS(=O)(=O)N(C)C)cc(C(=O)N3CCc4ccccc4C3)c2n1C	none (no result: Marburg entry inh, Lassa entry inh, HCMV inh)
COc1ccc(CN(C)C(=O)c2cccc(S(=O)(=O)N3CCN(c4ccccc4)CC3)c2)c(OC)c1OC	FMDV inh inconclusive, Marburg entry inh inconclusive, Lassa entry inh inconclusive, HCMV inh -69.8
O=C(c1sc2ccccc2c1Cl)N1CCN(c2ncccn2)CC1	FMDV inh inconclusive, HCMV inh -63
NC(CCc1ccccc1)c1csc(Nc2ccc(C(=O)c3ccccc3)cc2)n1 (stereo not given)	none (no result: Marburg entry inh, Lassa entry inh)
Cc1c(CC(=O)NCCc2ccc(Cl)cc2)c(=O)oc2c(C)c3occ(C(C)(C)C)c3cc12	HCMV inh -68
CC(=O)Nc1c(C)nn(-c2ccc([N+](=O)[O-])cc2)c1C	none
COc1ccccc1CNc1nc(NC(C)C)nc2cc(-c3ccccc3)sc12	none (no result: Marburg entry inh, Lassa entry inh)
CCCCCC(O)(c1ccc(OC)cc1)C(CN1CCOCC1)c1ccccc1 (stereo not given)	Marburg entry inh inconclusive, Lassa entry inh inconclusive, HCMV inh -61
COc1ccncc1-c1csc(C(O)c2ccccc2)n1 (stereo not given)	HCMV inh -69.2 (no result: Marburg entry inh, Lassa entry inh)
COc1cc(C2Nc3ccccc3-c3nnc(SCc4ccc(C)cc4)nc3O2)cc(OC)c1O (stereo not given)	FMDV inh 22µM, Marburg entry inh inconclusive
CCOCCCn1c(SCC(=O)NC2CCCC2)nc2ccccc2c1=O	none (no result: Marburg entry inh, Lassa entry inh)
CCOc1ccc(NC(=O)CSc2ccc3ccccc3n2)cc1	none
COC(=O)c1[nH]c2ccc(Cl)cc2c1NC(=O)CN1CCc2cc(OC)c(OC)cc2C1	FMDV inh inconclusive, Marburg entry inh inconclusive, Lassa entry inh inconclusive
COc1ccc(-c2ccc(SC)nn2)cc1	Marburg entry inh inconclusive, Lassa entry inh 3.55µM
CCOc1ccc2nc(NC(=O)CN3CCC(n4nnc5cc(F)ccc54)CC3)sc2c1	FMDV inh inconclusive, Marburg entry inh inconclusive, Lassa entry inh inconclusive, HCMV inh -68.4
O=C(Nc1cccc(F)c1)c1ccc2c(c1)N(Cc1ccccc1)C(=O)c1ccccc1S2(=O)=O	Marburg entry inh inconclusive, HCMV inh -89
Cn1c(-c2cccc(C(F)(F)F)c2)cc2cnc(Nc3ccc(Oc4ccccc4)cc3)cc21	none (no result: FMDV inh, Marburg entry inh, Lassa entry inh)
COc1ccc(Cn2c(=O)[nH]c3cc(C(=O)N4CCN(c5ccccc5)CC4)ccc3c2=O)cc1	none
O=C(CCl)Nc1ccc(Oc2cnc3ccccc3n2)cc1	FMDV inh 20µM, Marburg entry inh inconclusive, Lassa entry inh 20.6µM, HCMV inh -103.7
CN1CCN(C(=S)c2ccc(OCC(=O)Nc3cccc(C(F)(F)F)c3)cc2)CC1	FMDV inh 20µM, Marburg entry inh inconclusive, Lassa entry inh inconclusive, HCMV inh -63.1
C=CCN1CCCC1CNC(=O)c1cc2[nH]nnc2cc1OC (stereo not given)	HCMV inh -68 (no result: Marburg entry inh, Lassa entry inh)

High-throughput results as filed in PubChem BioAssay.
